Screening data deposited in PubChem by National Center for Advancing Translational Sciences (NCATS).
Vaccinia Venus: inhibitors of vaccinia virus (Venus reporter) | Vaccinia virus Venus reporter expression, fluorescence | actives 0.46% (n = 330,000) | Potency, µM (series often up to 36.5 µM), for the others: top-dose activity change, negative = inhibition, most hits filed as inhibitors; calls by dose curve; tested in A549 cells; note: potency is the fitted concentration of half-maximal effect; nearly all actives have a fitted effect of over 30% in size
LASV entry inh: Lassa virus entry inhibition. Lassa virus pseudotype entry inhibition, cell reporter. AID 540256. Potency, µM (titrated, usually from 37.9 µM), for inactives: at the top dose activity change, negative = inhibition, most hits filed as inhibitors. actives 1.2% (n = 300,000); calls by dose curve; tested in HEK293 cells; note: potency is the fitted concentration of half-maximal effect; nearly all actives have a fitted effect of over 50% in size
FMDV inh: antivirals against foot and mouth disease virus; FMDV antiviral cell-based qHTS; Potency, µM (top dose mostly 57.9 µM), for inactives: at the top dose activity change, negative = inhibition, hits mostly inhibitors; actives 1.2% (n = 410,000); AID 1159524; calls by dose curve; tested in HEK293T cells; note: read-out not given here; potency is the fitted concentration of half-maximal effect; nearly all actives have a fitted effect of over 45% in size
HCMV antiviral: inhibitors of human cytomegalovirus. AID 1259415. activity change, negative = inhibition, % at 57.5 µM. actives 4.5% (n = 410,000). HFF cells, HCMV-luciferase reporter, 72 h; hits give low values; in the data active = activity change below about -60%; inconclusive = no clear call, values can overlap the other calls; inactive = above about -39%
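Screen run at 2 compound doses on HFFs infected with reporter HCMV, MOI 1 PFU/cell. Luciferase activity from cell lysates at 72 h post infection gave inhibition relative to buffer-only and Salinomycin wells.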
Vaccinia mCherry: inhibitors of vaccinia virus infection (mCherry reporter signal). Vaccinia virus mCherry reporter infection, fluorescence. Potency, µM (doses to about 36.5 µM), inactives show top-dose activity change, negative = inhibition, usual class: inhibitors. actives 0.63% (n = 310,000). AID 720579; calls by dose curve; tested in A549 cells; note: potency is the fitted concentration of half-maximal effect; nearly all actives have a fitted effect of over 35% in size
MARV entry inh: blocks Marburg virus binding to or entry into cells. Marburg virus pseudotyped entry inhibition, cell reporter. Potency, µM (doses to about 37.8 µM), for inactives: top-dose activity change, negative = inhibition, hits mostly inhibitors. actives 1.8% (n = 300,000). AID 540276; calls by dose curve; tested in HEK293 cells; note: potency is the fitted concentration of half-maximal effect
Starred values were filed as active, the others as inactive; i = inactive; ? = inconclusive; · = no result given; [ ] = dose if it differs, or a comment. Rows were chosen to be rich in hits. Some 6.5% of all compounds tested hit in one or more screens of this group. % is set by controls: 0 for no effect and ±100 for the full control effect.

SMILES | Vaccinia Venus | LASV entry inh | FMDV inh | HCMV antiviral | Vaccinia mCherry | MARV entry inh
COc1ccc(NC(=S)N(CCCN2CCCC2)Cc2cccn2Cc2ccc(Cl)cc2)cc1Cl | · | · | -24% | -79* | · | ·
COc1cc(/C=C\c2ccc(OC)cc2OC)cc(OC)c1 | · | · | 17% | · | · | ·
COc1ccc(-c2nn(C)c3sc(C(=O)N4CCN(c5cccc(C)c5C)CC4)cc23)cc1OC | 0% | 10%[46.1 µM] | 0% | 9 | 5% | 10%[46.1 µM]
Clc1ccc2nc(Nc3ccccc3Cl)nc(-c3ccccc3)c2c1 | -2% | -24%[46.1 µM] | -17% | -6 | 5% | ·
Cc1sc2ccccc2[n+]1Cc1ccccc1 | 2% | · | · | · | -3% | ·
CC1CCN(C(C)C(=O)Nc2ccccc2-c2ccccc2)CC1 (stereo unspecified) | -8% | -4% | ? | -32 | -13% | 12µM*
CCOc1ccc(CN(C)c2nc(-c3cccnc3)nc3ccccc23)cc1OC | ? | · | 25µM* | -18 | ? | ?
CCC(C)NC(=O)c1ccc2c(c1)N=C(C)c1cc(C)ccc1S2 (stereo unspecified) | -20% | -17%[46.1 µM] | -18% | -72* | -23% | ?
Cc1ccc(NC(=O)c2cc(C(=O)c3cc(Cl)ccc3O)cn(-c3ccc(C)cc3)c2=O)cc1 | ? | ? | 0% | -70* | -1% | ?
Cc1nc(N2CCN(C)CC2)c2c3c(sc2n1)CCCC3 | · | · | -19% | -22 | · | ·
O=S(=O)(c1ccc(Cl)c(NC(=S)N/N=C/c2ccc(O)cc2)c1)N1CCOCC1 | ? | 12µM* | ? | -83* | ? | ?
Cc1csc(C(C)N(C)C(=O)c2cnn(-c3nccc(-c4cc(C)sc4C)n3)c2C)n1 (stereo unspecified) | -5% | · | 48% | · | -14% | ·
Cc1c(/C=N\NC(=O)C2COc3ccccc3O2)c2ccccc2n1C (stereo unspecified) | ? | ? | -2% | -86* | -21% | -20%
Fc1ccccc1N1CCN(c2ncnc3c2nc2n3CCCCC2)CC1 | -12% | -8%[46.1 µM] | ? | 7 | -13% | ·
O=C(NCCc1nnc2n1CCN(Cc1c(F)cccc1F)CC2)c1ccc(F)cc1 | -16% | · | -2% | · | -16% | ·
CCCOc1ccc(CC2CCC(=O)NC2=O)cc1 (stereo unspecified) | · | · | 11µM* | -69* | · | ·
CCCSc1ncnc2c1c(-c1ccccc1)cn2-c1ccccc1OC | -10% | 10%[46.1 µM] | -21% | -5 | -19% | 7%[46.1 µM]
COc1ccccc1-c1nnc(SCC(=O)NC2CCCCC2)o1 | ? | 0% | -2% | 30 | 11µM* | 11%
O=c1[nH]cc(CCc2ccccc2)c2ncncc12 | -19% | · | · | · | i | ·
Cc1ccccc1-n1cnc2c(sc3nc(N4CCOCC4)c4c(c32)CCCC4)c1=O | 2%[7.34 µM] | ? | -18% | -89* | i[7.34 µM] | ?
CC(=O)N1CCCc2cc(S(=O)(=O)N3CCC(C(=O)NCc4cccc(C)c4)CC3)ccc21 | -8% | -19%[46.1 µM] | -11% | -3 | -5% | ·
CCOc1ccc(Cl)cc1CSc1n[nH]c(C)n1 | -13% | -4% | -17% | -72* | -14% | 0%[46.1 µM]
COc1ccc(Br)c2c1-c1nc(NC(=O)c3ccccc3SC)sc1C2 | -6% | -25%[46.1 µM] | -23% | -63* | -14% | 7%[46.1 µM]
COc1ccc(N(Cc2cc(=O)[nH]c3ccccc23)C(=O)CCl)cc1 | -27% | ? | 20µM* | -101* | -19% | ?
CCOC(=O)c1[nH]c(C)c(C(=O)c2cc(F)ccc2F)c1C | · | -16% | 10% | -86* | · | ?
SMILES | Vaccinia Venus | LASV entry inh | FMDV inh | HCMV antiviral | Vaccinia mCherry | MARV entry inh
Oc1ccccc1/C=N/NC(=S)NCCc1ccccc1 | -19% | 1%[46.1 µM] | 12% | -70* | ? | ?
CC(=O)n1nc(-c2cccc(C)c2)nc1SCC(=O)Nc1ccccc1 | · | ? | 32% | -89* | · | -2%
COC(=O)c1c(C(=O)OC)c2c3cc(OC)c(OC)cc3ccn2c1C(=O)OC | · | ? | · | · | · | 23%[14.2 µM]
CC1CCCN(Cc2cccc(Oc3ccccc3)c2)C1 (stereo unspecified) | -19% | -16% | · | -98* | i | ?
Cc1ccc(C)c(Cn2cnc3c(cnn3C(C)(C)C)c2=O)c1 | -18% | 6.3µM* | 0% | ? | · | ?
Cc1ccc2[nH]c(=O)c3cc(C(=O)NCCC(C)C)sc3c2c1 | · | · | -27% | -19 | · | ·
Fc1ccc(N2CCN(c3ncnc4c3nc3n4CCCC3)CC2)cc1 | -21% | 5%[46.1 µM] | 1.8µM* | -27 | ? | 3%[46.1 µM]
Cc1ncc2c(c1CNS(=O)(=O)N(C)C)CCN(C(=O)c1ccc(-c3ccc(F)cc3)cc1)C2 | 2% | · | -18% | · | -9% | ·
C=CS(=O)(=O)N(C(=C)C(=O)OC)S(C)(=O)=O | · | · | · | -81* | · | ·
Cc1cc(Cl)ccc1NC(=O)c1cccc(NC(=O)N2CCSc3ncccc32)c1 | -7% | -9%[46.1 µM] | ? | ? | -10% | ·
CC(C)N(Cc1nc(-c2ccc(Cl)cc2)no1)C(=O)c1cccs1 | · | 0% | -28% | -60* | · | ?
Cc1cc(C(=O)COC(=O)CNC(=O)c2ccccc2)c(C)n1CC1CCCO1 (stereo unspecified) | -1% | 14% | 16µM* | -14 | i | -6%[46.1 µM]
Clc1ccc(OCCCN2CCCCC2)c(Br)c1 | -12% | ? | 26% | -23 | -13% | 15µM*
CCCCCCCCNc1ccc(/C=C/c2ccnc3ccccc23)cc1 | -9% | · | · | · | -14% | ·
CC(C)(C)CC(=O)NCC(c1ccc2c(c1)OCO2)N1CCOCC1 (stereo unspecified) | 6% | -10%[46.1 µM] | -10% | -2 | 0% | ·
